Source: PubChem BioAssay
KinaseGlo FLuc = Counterscreen for Luciferase (Kinase-Glo TM) Inhibition; Kinase-Glo luciferase, ATP luminescence, 8 min; Potency, µM (titrated, usually from 38.3 µM), hits mostly inhibitors; actives 0.28% (n = 200,000); AID 1379, 2008; further: nearly all actives have a fitted effect of over 60% in size
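Light output from Kinase-Glo luciferase with luciferin and 10 uM ATP in 50 mM imidazole pH 7.2, KCl, MgCl2, Tween 20, BSA; compound pin-delivered, 8-min ambient incubation, then luminescence read.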
NPC1 prom act = qHTS Assay for NPC1 Promoter Activators | Potency, µM (series often up to 9.22 µM), most hits filed as activators | Huh7 NPC1 promoter luciferase reporter, 24 h | actives 2.4% (n = 320,000); further: nearly all actives have a fitted effect of over 60% in size
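Compounds in DMSO were transferred onto Huh7 NPC1-luciferase reporter cells pre-incubated 2 h; after 24 h at 37 °C, Amplite reagent was dispensed and luminescence recorded 10 min later.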
Rab9 prom act = qHTS Assay for Rab9 Promoter Activators | actives 2.8% (n = 320,000) | Huh7 Rab9 promoter-luciferase reporter, luminescence, 24 h | AID 485297, 2010 | Potency, µM (titrated, usually from 9.22 µM), hits mostly activators; further: nearly all actives have a fitted effect of over 60% in size
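Huh7 cells stably carrying a Rab9 promoter-luciferase reporter, 1500 cells per well in OP-MEM I with 10% FBS, treated with compound 24 hours at 37C. Luciferase activity read by luminescence after 10 minutes with Amplite reagent.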
FLuc counter = qHTS profiling assay for firefly luciferase inhibitor/activator using purifed enzyme and Km concentrations of substrates (counterscreen for miR-21 project) | Luciferin 4-monooxygenase (Photinus pyralis), P08659 | purified FLuc, Km substrates, luminescence inhibition | Potency, µM (titrated, usually from 57.5 µM), usual class: inhibitors | actives 6.9% (n = 360,000) | AID 588342, 2011; further: nearly all actives have a fitted effect of over 55% in size
Target sequence (P08659 whole entry, looked up): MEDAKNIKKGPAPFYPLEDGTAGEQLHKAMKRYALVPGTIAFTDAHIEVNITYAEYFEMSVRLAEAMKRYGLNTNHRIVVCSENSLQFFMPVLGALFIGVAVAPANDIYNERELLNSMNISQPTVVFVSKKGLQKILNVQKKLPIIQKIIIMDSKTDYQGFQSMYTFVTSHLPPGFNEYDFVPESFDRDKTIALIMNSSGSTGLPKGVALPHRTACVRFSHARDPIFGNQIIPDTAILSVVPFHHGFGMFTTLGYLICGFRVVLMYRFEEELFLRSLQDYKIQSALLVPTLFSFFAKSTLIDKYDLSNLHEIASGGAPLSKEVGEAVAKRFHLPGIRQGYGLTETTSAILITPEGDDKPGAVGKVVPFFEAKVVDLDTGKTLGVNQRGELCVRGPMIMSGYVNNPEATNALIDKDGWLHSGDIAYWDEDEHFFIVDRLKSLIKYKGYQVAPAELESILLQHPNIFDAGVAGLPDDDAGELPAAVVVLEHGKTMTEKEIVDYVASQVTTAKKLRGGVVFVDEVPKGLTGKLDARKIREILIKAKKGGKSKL
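Purified P. pyralis luciferase, 10 nM final, with Km-level 10 uM D-luciferin and 10 uM ATP in 50 mM Tris acetate pH 7.5, 10 mM Mg acetate, 0.01% Tween-20, 0.05% BSA; 6-point qHTS titration about 60 µM downward; luminescence read.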
ELG1 genotoxic = qHTS screen for small molecules that induce genotoxicity in human embryonic kidney (HEK293T) cells expressing luciferase-tagged ELG1. HEK293T ELG1-luciferase reporter, luminescence, 16 h. Potency, µM (doses to about 46 µM), most hits filed as activators. actives 1.3% (n = 330,000); further: nearly all actives have a fitted effect of over 60% in size
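After overnight (16 hr) compound treatment at 37 °C, ELG1-luciferase HEK293T cells were lysed with ONE-Glo; luminescence quantified 30 min later at room temperature.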
SMN2 splice up = qHTS Assay for Enhancers of SMN2 Splice Variant Expression; HEK293 SMN2-luciferase splicing reporter, luminescence, 30-36 h; Potency, µM (doses to about 46.1 µM), usual class: activators; actives 2.8% (n = 210,000); AID 1458, 2008; further: nearly all actives have a fitted effect of over 55% in size
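qHTS luciferase splicing reporter: luminescence rises when SMN2 exon 7 is included in transfected HEK293 cells. Compound exposure lasted 30-36 h at 37C, with 4.5 mM final sodium butyrate as control, followed by a ONE-Glo read.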
Numbers stand for hits; 0 = inactive; ? = inconclusive; - = no result shown. Rows were chosen to be rich in hits. Some 7.5% of all compounds tested hit in one or more screens of this group. The call rests on the fitted dose curve; in most records, active means well fitted curve in the direction sought with a large enough effect; inconclusive means small, poorly fitted or top-dose-only effect, or another doubt; inactive means no such curve, though single readings can be large; an effect the other way counts as inactive or inconclusive.

SMILES	KinaseGlo FLuc	NPC1 prom act	Rab9 prom act	FLuc counter	ELG1 genotoxic	SMN2 splice up
Cc1c(Cl)cccc1-n1ncc(C(=O)N2CCC(C)CC2)c1C1CCN(C(=O)OC(C)(C)C)CC1	-	-	-	0	-	-
COc1ccc(-c2cn(-c3ccccc3)nc2C(=O)O)cc1OC	-	0	0	12µM	0	-
COc1ccc(/C=C/C(=O)c2ccc3c4c(cccc24)CC3)cc1	-	0	0	15µM	0	-
Cc1cccc(C)c1NCc1n[nH]c(=S)n1-c1ccccc1	0	0	0	0	0	0
Cc1onc(-c2c(F)cccc2Cl)c1C(=O)Nc1nc2ccccc2[nH]1	0	0	0	0	0	0
CN(C)CCCNc1cc(N2CCN(C3CCCCC3)CC2)c2noc3c2c1C(=O)c1ccccc1-3	-	-	-	0	-	0
CCOc1ccc(C(=O)Nc2cc(-c3ccccc3)no2)cc1	-	-	-	1.5µM	-	?
COc1ccc(OC)c2[nH]c(C(=O)N/N=C/c3ccccc3O)cc12	-	0	0	?	?	-
COc1ccc2nc(N/C(N)=N/S(C)(=O)=O)nc(C)c2c1	-	0	0	15µM	?	-
CCCOc1cccc(-c2cc(-c3n[nH]c(=S)n3CC)c3ccccc3n2)c1	0	0	0	17µM	0	0
Cc1ccc(C2c3c(oc4ccccc4c3=O)C(=O)N2c2nnc(C)s2)cc1 (stereo unspecified)	-	-	-	0	-	-
CCN(C(=O)c1ccco1)c1nnc(-c2cccnc2)s1	-	?	?	13µM	?	-
COc1ccc(CN2C(=O)/C(=C/c3ccc(-c4ccc(Cl)c(C(=O)O)c4)o3)SC2=S)cc1	0	0	0	?	0	0
CCOc1cc(C2NN=C(c3ccccc3)S2)ccc1OCc1ccc(F)cc1 (stereo unspecified)	0	?	3.2µM	6µM	8.2µM	13µM
O=C(Nc1nnc(-c2ccncc2)s1)C1CCCO1 (stereo unspecified)	0	0	0	0	0	?
COc1c(C)cccc1C(=O)Nc1cccc2ccc(C)nc12	-	-	-	0	-	0
O=c1c(NCCc2ccc(Cl)cc2)nccn1-c1ccccc1	-	-	-	0	-	-
Cc1cc2ccccc2n1CCNC(=O)c1cccs1	0	?	?	21µM	?	0
N#Cc1c(NCCN)nc(NCc2ccccc2)c2c1CCN(Cc1ccccc1)C2	-	0	0	0	0	-
O=C(N/N=C\c1cn(-c2ccccc2)nc1-c1ccccc1)c1ccc(Br)o1	0	0	0	?	0	0
O=C(O)c1cccc(N/N=C/c2cn(-c3ccccc3)nc2-c2cccs2)c1	0	3.55µM	2µM	1.35µM	?	14.1µM
CCn1cc(C(=O)Nc2ccc(C(C)C)cc2)c2cc(OC)c(OC)cc2c1=O	-	-	-	0	-	0
COc1ccc(Nc2ncc3c(n2)CCN(Cc2cccc(F)c2F)C3)c(OC)c1	-	-	-	0	-	-
CC(C)CCNC(=S)Nc1ccc(Br)cc1	0	0	0	21µM	0	0
Cc1c(Cl)cccc1NC(=O)c1ccco1	-	0	0	0	0	-
SMILES	KinaseGlo FLuc	NPC1 prom act	Rab9 prom act	FLuc counter	ELG1 genotoxic	SMN2 splice up
Cc1ccc2c(c1)NC(=O)CC(c1ccccc1)=N2	0	0	?	12µM	0	?
N=c1oc2ccc3ccccc3c2cc1C(N)=S	0	0	0	0	0	-
Nc1ccccc1SCC(=O)N1CCc2ccccc21	0	?	?	17µM	?	0
FC(F)Oc1ccc(C2N=C(c3ccccc3)NO2)cc1 (stereo unspecified)	-	2.8µM	1.6µM	4.8µM	?	-
CN(C)S(=O)(=O)Oc1cccc(C(=O)Nc2ccccc2Cl)c1	0	0	5.6µM	21µM	?	0
NS(=O)(=O)c1cccc(NC(=O)c2cc(=O)c3ccccc3o2)c1	-	0	0	0	0	-
Cc1cc(C(=O)CSc2cccc[n+]2[O-])c(C)n1-c1ccccc1	0	0.447µM	0.447µM	1.69µM	?	1µM
O=C(c1ccc2c(c1)OCO2)N1CCN(c2ccccc2)CC1	0	0	0	0	0	0
COc1ccc(OC)c(CCNC(=O)c2nn(C)c3c2CSc2ccccc2-3)c1	-	-	-	0	-	-
COc1ccc(C(=O)/C=C/Nc2ccc(NC(C)=O)cc2)cc1OC	0	0	0	?	0	0
CCOc1ccc(C(=O)NC2CC(=O)N(c3ccc(C)cc3)C2)cc1OCC (stereo unspecified)	-	-	-	0	-	-
O=C(Nc1nnc(SCc2ccc(F)cc2)s1)c1ccc2ncsc2c1	0	?	?	?	?	12.6µM
CCN(C(=O)CN1CCCC(C)C1)c1c(N)n(Cc2ccccc2)c(=O)[nH]c1=O (stereo unspecified)	-	-	-	-	0	-
Cc1ccc2nc(-c3cccnc3)c(Nc3ccccc3C)n2c1	0	0	0	0	0	0
CCOc1ccc(CCNC(=O)c2cc3sc(CC)cc3n2C)cc1OCC	-	-	-	0	-	0
Cc1cc(C)n(-c2nc3c(c(=O)[nH]c(=O)n3C)n2Cc2ccccc2)n1	0	0	0	0	0	0
COc1cccc(-c2nc(C(=O)NCC3CCCO3)cc3c2[nH]c2ccccc23)c1 (stereo unspecified)	-	0	0	0	0	-
COc1ccc(NC(=O)c2cc(C)n(Cc3cccs3)c2C)cc1	-	0.56µM	0.32µM	0.85µM	?	-
Cc1ccccc1-c1nc(Cc2ccccc2)no1	0	?	?	12µM	?	?
CSCC(=O)Nc1nc(-c2ccc3c(c2)OCCO3)cs1	0	3.16µM	2.82µM	10.7µM	0	11.2µM
O=C(c1ccc(F)cc1)N1CCC(C(=O)N2CCN(c3ncccn3)CC2)CC1	-	-	-	-	0	-
O=C(/C=C/c1ccco1)Nc1ccc(CN2CCOCC2)cc1	-	1.41µM	2.82µM	6.01µM	?	-
CCOC(=O)c1ccc(N/C=C2/CCCC(C)C2=O)cc1 (stereo unspecified)	0	3.2µM	2.5µM	5.4µM	4.1µM	?
NC(=O)c1ccccc1N/C=C/C(=O)c1ccc(Cl)cc1	?	0.4µM	0.4µM	0.24µM	?	8.9µM
O=C(O)c1cc(-c2ccc(/C=C3/SC(=S)N(Cc4ccccc4)C3=O)o2)ccc1Cl	0	0	0	?	0	0
O=S(=O)(Nc1ccc(Cl)cc1Cl)c1cc(Cl)ccc1Cl	0	-	-	-	-	-
CN(/N=C/c1ccc(O)cc1O)c1nc(-c2ccccc2)cc(-c2ccccc2)n1	0	0	0	0	0	0
O=C(N/N=C/C(Br)=C/c1ccccc1)c1ccccc1F	-	3.5µM	3.2µM	11µM	18µM	-
